Sampled rows, rich in hits. Any-hit rate of the full collection: about 2.4%.
D2 ag-1 = Beta-Arrestin HTS for Positive Allosteric Modulators of the Human D2 Dopamine Receptor: Agonists. D(2) dopamine receptor (Homo sapiens), P14416. DiscoveRx PathHunter D2 beta-arrestin, luminescence, 90 min; 100% = 57 uM dopamine signal. activation, % (concentration not given with the values). actives 0.084% (n = 360,000). AID 624465, 2012; in the data active = activation above about 40%; inconclusive = between about 15% and that limit
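DiscoveRx PathHunter D2 beta-arrestin cells (2,100/well) attached overnight, then compound-stimulated 90 min at 37 C in HBSS/10 mM HEPES/0.1% Tween-20 buffer; beta-galactosidase complementation read by luminescence after 1 h at ambient temperature. Dopamine 57 uM final (EC100) as control.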
D2 antag = HTS Assay for Allosteric Antagonists of the Human D2 Dopamine Receptor: Primary Screen for Antagonists; D(2) dopamine receptor (Homo sapiens), P14416; HEK293 TREx D2 cells, calcium flux, dopamine EC80; inhibition, % at 10 µM; actives 2% (n = 340,000); AID 485344, 2010; in the data active = inhibition above about 30%; inactive = below that, where a call was filed; note: 0% is about no effect
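Dopamine at EC80 is the agonist stimulus; test compounds precede it by 180 s. Calcium flux read kinetically in a force-coupled, inducible HEK293 T-REx D2 cell line.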
D2 PAM-1 = HTS Assay for Positive Allosteric Modulators of the Human D2 Dopamine Receptor: Primary Screen for Potentiators; HEK293 T-REx D2, calcium flux, EC20 dopamine potentiation; AID 485347, 2010; D(2) dopamine receptor (Homo sapiens), P14416; potentiation, % at 10 µM; actives 0.34% (n = 340,000);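 active = potentiation over 3 SD above the plate norm, cut at about 30% in these data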; note: 0% is about no effect
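Potentiation of an EC20 dopamine calcium response measured kinetically over 180 s, after a preceding 180 s compound-only read flagging agonists. Cells: inducible Hek293 Trex D2 line, 4000/well, cultured overnight at 30 C before dye loading.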
D2 ag-2 = HTS Assay for Allosteric Agonists of the Human D2 Dopamine Receptor: Primary Screen for Agonists. D(2) dopamine receptor (Homo sapiens), P14416. HEK293 T-REx D2 cells, calcium flux agonist mode. activation, % at 2 µM. actives 0.53% (n = 340,000);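 active = activation over 3 SD above normal in the single-dose calcium agonist read, cut at about 30% in these data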; note: 0% is about no effect
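Agonism scored from kinetic calcium signal (1 read/sec, 180 s) following compound pin transfer, after a 10 s baseline. Cells: HEK293 Trex line expressing inducible D2 receptor coupled to calcium, dye-loaded after overnight culture at 30 C.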
D2 PAM-2 = Beta-Arrestin HTS for Positive Allosteric Modulators of the Human D2 Dopamine Receptor: Potentiators; D(2) dopamine receptor (Homo sapiens), P14416; DiscoveRx D2 beta-arrestin cells, luminescence, 90 min; 100% = 57 uM dopamine signal; potentiation, % (test concentration not listed); actives 0.23% (n = 360,000); in the data active = potentiation above about 50%; inconclusive = mostly about 30% to 49%
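D2 cells co-treated with compound plus 50 nM dopamine (EC20) for 90 min at 37 deg C to detect potentiation. Beta-arrestin recruitment was read as enzyme-fragment luminescence after 1 h at ambient temperature. Full response was set by 57 uM dopamine.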
D3 arrestin ag = qHTS of D3 Dopamine Receptor Agonist: D3 Dopamine Receptor B-arrestin Agonist Confirmatory Assay; shares compounds with D2 ag-2; DiscoveRx D3 beta-arrestin cells, luminescence, 90 min; Potency, µM (titrated, usually from 76.9 µM), without a hit: top-dose activation, actives largely listed as activators; actives 4% (n = 2,300); AID 720506, 2013;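 note: potency is the fitted concentration of half-maximal effect; 100% = dopamine control response; nearly all actives have a fitted effect of over 70% in size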
Target sequence (P35462 whole entry, looked up): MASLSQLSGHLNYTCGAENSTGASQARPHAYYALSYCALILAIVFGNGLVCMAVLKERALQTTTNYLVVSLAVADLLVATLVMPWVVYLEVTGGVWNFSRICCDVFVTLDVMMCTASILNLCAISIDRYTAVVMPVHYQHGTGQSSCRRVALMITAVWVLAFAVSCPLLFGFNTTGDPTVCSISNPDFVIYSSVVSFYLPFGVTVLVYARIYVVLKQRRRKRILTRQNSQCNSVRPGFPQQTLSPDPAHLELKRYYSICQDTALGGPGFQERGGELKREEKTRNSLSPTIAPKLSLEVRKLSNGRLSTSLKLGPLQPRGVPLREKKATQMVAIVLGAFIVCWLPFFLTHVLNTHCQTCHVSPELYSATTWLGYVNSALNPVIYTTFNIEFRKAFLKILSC
D2 ag-3 = qHTS of D3 Dopamine Receptor Agonist: D2 Dopamine Receptor B-arrestin Agonist Counterscreen; shares compounds with D2 ag-2; DiscoveRx PathHunter D2 beta-arrestin, luminescence, 90 min; response scale: percent relative to full dopamine signal; Potency, µM (top dose mostly 76.9 µM), without a hit: at the top dose activation, actives largely listed as activators; actives 5.9% (n = 2,300); AID 720507, 2013; note: potency is the fitted concentration of half-maximal effect; % of control where 0% means no effect; nearly all actives have a fitted effect of over 70% in size
* hit, by the source's call. Unless noted, calls come from the whole dose curve; as a rule, active = well fitted activation curve with a large enough effect; inconclusive = small, poorly fitted or top-dose-only effect; inactive = flat fitted curve, though single readings scatter.

How did O=c1c2ccccc2oc2nc(-c3ccco3)n(CCc3ccccc3)c(=O)c12 do in these assays?
D2 antag: -5; D2 PAM-1: 3; D2 ag-2: -1

What do the screens show for `O=C(OCCc1cc2ccccc2c(=O)o1)c1cccc(Br)c1`?
D2 ag-1: -1; D2 antag: -4; D2 PAM-1: 10; D2 ag-2: -1; D2 PAM-2: -12; D3 arrestin ag: -5%; D2 ag-3: 6%

How did O=C(CCCN1C(=O)c2cccnc2Oc2ccc(Cl)cc21)NCc1ccccc1F do in these assays?
D2 PAM-1: 5; D2 ag-2: -1

How did COc1ccc(-c2sc3ccc(OC)cc3c2-c2ccc(OC)c(F)c2)cc1 do in these assays?
D2 ag-1: -5; D2 antag: 1; D2 PAM-1: 2; D2 ag-2: 0; D2 PAM-2: -3

Results for Cc1[nH]c2ccccc2c1CN1CCN(c2ccccn2)CC1 ?
D2 ag-1: 3; D2 antag: 56*; D2 PAM-1: -22; D2 ag-2: 51*; D2 PAM-2: -17; D3 arrestin ag: -12%; D2 ag-3: 6%

What do the screens show for `Cc1ccc(NS(=O)(=O)c2c(C)nc3sc(C)c(C)n3c2=O)cc1F`?
D2 PAM-1: -2; D2 ag-2: 2

How did COC(=O)c1ccc(CN2CCCC(C(=O)c3cc(F)ccc3OC)C2)cc1 (centres undefined) do in these assays?
D2 ag-1: -1; D2 antag: 17; D2 PAM-1: -22; D2 ag-2: 1; D2 PAM-2: -3

What do the screens show for `CCN(C(=O)COC(=O)c1ccc(O)cc1O)c1c(N)n(Cc2ccccc2)c(=O)[nH]c1=O`?
D2 ag-1: -3; D2 antag: -6; D2 PAM-1: -1; D2 ag-2: -1; D2 PAM-2: 1; D3 arrestin ag: -3%; D2 ag-3: -5%

Results for CC(=O)Nc1ccc(OCC(O)CN2CCN(c3cccc(Cl)c3)CC2)cc1 (centres undefined) ?
D2 ag-1: inconclusive; D2 antag: 83*; D2 PAM-1: -31; D2 ag-2: 76*; D2 PAM-2: 14; D3 arrestin ag: inconclusive; D2 ag-3: inconclusive

How did CC(C)NS(=O)(=O)c1ccc(OCC(=O)N2CCCC2)cc1 do in these assays?
D2 ag-1: 0; D2 PAM-1: -8; D2 PAM-2: -17

How did Cc1ccc(CNC(=O)c2sc3nc4n(c(=O)c3c2C)CCCC4)cc1 do in these assays?
D2 PAM-1: 7; D2 ag-2: 8

What do the screens show for `CN(CCOc1ccccc1)Cc1ccccc1`?
D2 ag-1: 12; D2 PAM-2: -10

What do the screens show for `CCC(=O)N1CCc2cc(Br)cc(S(=O)(=O)CCC(=O)N3CCN(c4ccccc4F)CC3)c21`?
D2 PAM-1: -13; D2 ag-2: 0

Screening data: PubChem BioAssay, National Center for Advancing Translational Sciences (NCATS)
